ssDAF-12 act: activates DAF-12 receptor from parasite S. stercoralis; activation, % at 6.8 µM; HEK293 ssDAF-12/GRIP1 lit1-tk-luc reporter, luminescence; % of 3 µM dafachronic acid response; 1% of 370,000 active;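 active = activation above the mean over all tested compounds plus 3 SD, cut at about 0.9% in these data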;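 note: 0% = DMSO-only wells and 100% = 3 µM delta7-dafachronic acid wells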
hcDAF12 agonist: activators of H. contortus DAF-12 nuclear receptor; HEK293 hcDAF-12 lit1-tk-luc reporter, luminescence; 0% DMSO, 100% Δ7-dafachronic acid; activation, % at 6.8 µM; 1.4% of 370,000 active;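 active = activation above the mean of all tested compounds plus 3 SD, cut at about 5.5% in these data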;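 note: 100% = response to 3 µM Δ7-dafachronic acid high control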
DAX1 inh-1: inhibitors of DAX1 repression of SF-1 activated StAR promoter | 1.1% of 370,000 active | HEK293T StAR-luciferase reporter, SF-1/DAX-1 repression relief | inhibition, % at 6.8 µM;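 active = inhibition above the mean over all tested compounds plus 3 SD, cut at about 3.6% in these data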;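 note: 0% = DAX-1 cells with DMSO and 100% = cells lacking DAX-1 with DMSO; higher inhibition means more luminescence from relief of DAX-1 repression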
DAX1 inh-2: NR0B1 (DAX1) inhibition; HEK293 Gal4-DAX1 luciferase reporter, luminescence; inhibition, % at 6.75 µM; 0.99% of 340,000 active; AID 504766;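 active = inhibition above the mean over all tested compounds plus 3 SD, cut at about 4.2% in these data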;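 note: 0% = DAX1-transfected cells with DMSO and 100% = empty-vector control cells with DMSO; inhibition shows as a rise in luminescence from relieved DAX1 repression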
Target sequence (P51843 207-470 limits assumed): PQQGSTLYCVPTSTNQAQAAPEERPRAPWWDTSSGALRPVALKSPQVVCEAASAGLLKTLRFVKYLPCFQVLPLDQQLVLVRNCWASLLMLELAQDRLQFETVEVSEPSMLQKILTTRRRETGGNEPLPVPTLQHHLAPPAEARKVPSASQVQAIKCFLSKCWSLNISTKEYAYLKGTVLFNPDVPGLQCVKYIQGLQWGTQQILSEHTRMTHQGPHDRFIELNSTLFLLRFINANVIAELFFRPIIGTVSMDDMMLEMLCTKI
hgDAF-12 ag: agonists of H. glycines DAF-12 nuclear receptor; activation, % at 6.8 µM; 1.8% of 370,000 active; HEK293 GAL4-hgDAF12 UAS-luciferase reporter, agonist luminescence; normalized to butyrate control;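 active = activation above a cutoff set at the mean of all screened compounds plus 3 SD, cut at about 10% in these data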;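 note: 0% = DMSO wells and 100% = sodium butyrate wells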
SMARCA2 act: increases SMARCA2 function in MMTV reporter cells | activation, % at 9.1 µM | AID 652017 | MG213 cells, MMTV-luciferase reporter, dexamethasone, overnight | 1% of 370,000 active; in the data active = activation above about 7.8%;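 note: 0% = vehicle wells and 100% = reference activator wells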
* marks the source's active call; other numbers are inactive results; / = no result shown. Sampled rows, rich in hits. Any-hit rate of the full collection: about 4.8%.

SMILES | ssDAF-12 act | hcDAF12 agonist | DAX1 inh-1 | DAX1 inh-2 | hgDAF-12 ag | SMARCA2 act
COc1cccc2oc3cc(C#CC4(O)CCCCC4)ccc3c(=O)c12 | 0 | 5.8* | 4.0* | 1 | 6 | 3
CCOc1ccccc1C(=O)NCC(=O)OCC(=O)c1c(N)n(C)c(=O)n(C)c1=O | -2 | 1 | 1 | 0 | -3 | -3
O=C(COc1ccc(Cl)cc1Cl)OCn1nnc2ccccc2c1=O | -1 | -1 | 0 | 0 | -2 | -7
Cc1ccc(C2CCN(C(=S)NC(C)(C)C)C2)cc1 (stereo not drawn) | -1 | 1 | -1 | 5.6* | 5 | 3
O=C(NC1CCCCC1)C(c1cccnc1)N(C(=O)c1ccc(Cl)nc1)C1CCCCC1 (stereo not drawn) | 1.7* | -1 | -1 | 1 | 1 | 7
Cc1cccc(CNC(=O)c2ccc3nc(Cc4ccccc4F)oc3c2)n1 | 0 | 2 | 3.7* | 2 | 11* | 4
Cc1c(C(=O)O)sc(S(=O)(=O)N2CCN(C(=O)Cc3ccccc3Cl)CC2)c1C(=O)O | -1 | 0 | 0 | 2 | -2 | -1
CCCCNC(=S)N(CCN(CC)CC)Cc1cc2cc3c(cc2[nH]c1=O)OCCO3 | -1 | 0 | 0 | 4.3* | 1 | 4
COc1cccc(C(=O)O/N=C(\N)c2ccncc2)c1OC | -1 | 1 | 1 | 2 | 4 | 4
Cc1c(C(=O)c2ccccc2)oc2ccc3ccccc3c12 | -1 | 2 | 1 | 6.6* | 8 | 8
O=C(c1cc2ccccc2[nH]1)N1O[C@@H]2C=C[C@H]1C2 | 0 | 6.2* | 2 | 2 | 7 | 4
Nc1nnc(SCC(=O)c2ccc3ccccc3c2)s1 | 1.1* | 3 | 3 | 1 | 10 | 4
O=C(O)c1cc(S(=O)(=O)N(Cc2ccccc2)c2ccc(Cl)cc2)ccc1Cl | -1 | -1 | 0 | 3 | 1 | -1
COC(=O)CSc1ccc2nnc(CCNS(=O)(=O)c3ccccc3)n2n1 | -1 | 0 | 0 | 3 | -1 | 3
COc1cc(NS(=O)(=O)c2cc3[nH]c(=O)c(=O)[nH]c3cc2C)cc(OC)c1OC | -1 | 5 | 1 | 4.8* | -2 | -2
O=C(CS(=O)(=O)c1c[nH]c2ccccc12)N1CCc2ccccc21 | -1 | 2 | 1 | 0 | 4 | -2
Cn1nc(C(=O)N2CCN(c3ccc(F)cc3)CC2)c2c1-c1ccccc1S(=O)(=O)C2 | -1 | -2 | 0 | 0 | -3 | -2
Cc1ccc(S(=O)(=O)N(C)CC(=O)NCCCn2nc(C)cc2C)cc1 | 0 | -1 | -1 | 1 | 4 | 2
O=C(NCC1CCCO1)/C(=C/c1ccccc1)NC(=O)c1ccccc1 (stereo not drawn) | -1 | 0 | 0 | -2 | 4 | -3
Cc1cc(S(=O)(=O)NC(=O)[C@H]2O[C@@H](n3cnc4c(N)ncnc43)[C@H](O)[C@@H]2O)ccc1Br | -1 | -1 | -2 | / | -2 | -4
O=C(CSc1nnc(-c2ccncc2)n1-c1ccccc1)NC1CC1 | -1 | 0 | 0 | 0 | -1 | 1
COc1ccc(-c2ccc(SC)nn2)cc1 | -1 | 5 | 4.4* | -3 | 5 | 1
CCNC(=O)c1cc2c(c(-c3cccc(-c4cccnc4)c3)n1)[C@H](CCO)N(S(C)(=O)=O)C2 | 0 | 0 | -2 | / | 3 | -5
CC(C)(C)c1ccc(C(=O)NC(=S)N2CCCC2)cc1 | 1.8* | 4 | 1 | 1 | 3 | 0
CCOc1cc(NC(=S)NC)c(OCC)cc1NC(=O)c1cccs1 | -1 | 2 | 1 | 5.0* | -3 | -2
SMILES | ssDAF-12 act | hcDAF12 agonist | DAX1 inh-1 | DAX1 inh-2 | hgDAF-12 ag | SMARCA2 act
CCCn1c2ccccc2c2cc(C(=O)O)ccc21 | -1 | 0 | 0 | 2 | 2 | -2
O=C(c1ccc2c(=O)n3c(nc2c1)CCCCC3)N1CCN(c2cccc(Cl)c2)CC1 | -2 | 1 | 1 | 0 | -6 | 1
O=C(Nn1c(SCc2cccc([N+](=O)[O-])c2)nc2ccccc2c1=O)c1ccccc1 | 0 | 4 | 3 | 2 | 13* | -1
CCC1S/C(=N/S(=O)(=O)c2ccc(N)cc2)NC1=O (stereo not drawn) | 0 | 0 | 1 | 0 | -1 | 4
O=C1/C(=C\c2ccc([N+](=O)[O-])cc2)CCc2ccccc21 | 0 | 4 | 1 | 3 | 11* | 0
NC(=S)Nc1nc2ccccc2[nH]c1=O | 1 | 5.8* | 0 | / | 0 | -2

High-throughput results from PubChem BioAssay.
